Only some compounds are listed: those with a hit (about 1.1% of all), similar ones and a draw of the others.
N-glyco inh: increase of ERlucT glycosylation luciferase signal, primary screen, N-linked glycosylation inhibitor project, D54 ERlucT cells, luminescence, set 2; reporter increase, % at 12.5 µM; AID 588692, 2011; hit rate 0.23% among 360,000; D54 ERlucT glycosylation luciferase reporter, 24 h; percent of 100 nM tunicamycin response;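 active means mean luciferase reporter signal, scaled so untreated is 0 and the glycosylation-blocking control 100, at or above a set limit in every replicate; inconclusive means mean reaches the limit but not every replicate does; inactive means mean below the limit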;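 further: luciferase carries N-glycosylation sites so blocking glycosylation raises the light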
LANA DNA inh: inhibitors of KSHV C-LANA binding to DNA, primary screen, biochemical, fluorescence polarization, FAM-LBS DNA, MBP-C-LANA, single point | hit rate 0.078% among 340,000 | inhibition, % at 9 µM;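 active means highest replicate inhibition at or above 60% at 9 µM, even if other replicates fall short; inactive means all replicates below 60% inhibition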
NSD2 HMT inh: NSD2 histone methyltransferase inhibitors, primary screen, biochemical, AlphaScreen, single concentration, set 2; AID 743445, 2014; NSD2 peptide methylation, 120 min; inhibition, % at 12.5 µM; hit rate 0.54% among 310,000; in the data active means inhibition above about 50%
Keap1-Nrf2 PPI: Keap1-Nrf2 protein-protein interaction inhibitors, primary screen, biochemical, fluorescence polarization, single point; Kelch-like ECH-associated protein 1 (Homo sapiens), Q14145; Keap1 Kelch-Nrf2 peptide fluorescence polarization, 1536-well; inhibition, % at 9.4 µM; hit rate 0.15% among 340,000; in the data active means inhibition above about 12%; inconclusive means no clear call, values can overlap the other calls; inactive means below about 7.3%;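 further: human Keap1 Kelch domain with fluorescein labeled Nrf2 9mer peptide probe; higher means more block of Keap1 binding to Nrf2 peptide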
Casp6 inh: human caspase-6 inhibitors, primary screen, biochemical, VEID-R110 fluorescence, single point, set 2; purified caspase-6, Z-VEID-R110 cleavage fluorescence; inhibition, % at 12.5 µM; hit rate 0.53% among 350,000;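 active means mean inhibition across replicates at least about 35%, with every replicate also reaching that limit, limit read from the data; inconclusive means only one of the two criteria met; inactive means neither criterion met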
HDAC3 inhib: HDAC3 deacetylase inhibitors, primary screen, biochemical, fluorescence, cell-free homogeneous. Histone deacetylase 3 (Homo sapiens), O15379. recombinant HDAC3, fluorogenic peptide/trypsin coupled. inhibition, % at 8.3 µM. hit rate 0.15% among 320,000; in the data active means inhibition above about 26%, passing the limit was not always enough; inconclusive means no clear call, values can overlap the other calls
AlphaScreen art: AlphaScreen signal interference with preloaded methylated product, dose response, artefact control for NSD2 inhibitor project, biochemical, cherry-picked samples | shares compounds with NSD2 HMT inh | AlphaScreen artifact counterscreen, preloaded methylated H4 peptide | AC35, µM (titrated, usually from 10 µM) | hit rate 9.4% among 1,500; call rule not given here
Numbers stand for hits; – = inactive; ? = inconclusive; · = no result given.

SMILES	N-glyco inh	LANA DNA inh	NSD2 HMT inh	Keap1-Nrf2 PPI	Casp6 inh	HDAC3 inhib	AlphaScreen art
COc1nc(Nc2ccc(O)cc2)nc(OC(C(F)(F)F)C(F)(F)F)n1	–	–	–	–	·	–	·
O=C(O)Cc1ccc(C(=O)c2ccccc2)s1	–	–	–	–	·	?	·
COc1ccccc1OCCOc1ccc(/C=C2\C(=N)N3N=C(S(C)(=O)=O)SC3=NC2=O)cc1	–	–	71.1	–	–	–	–
O=C(C[C@@H]1CC[C@@H]2[C@H](COC[C@H](O)CN2S(=O)(=O)c2cccc(F)c2)O1)NCCCN1CCOCC1	·	·	·	·	–	·	·
CN1[C@H](C(=O)NCCN2CCCC2)[C@@H](CO)[C@@H]2Cn3c(ccc(/C=C/c4ccccc4)c3=O)[C@@H]21	·	·	·	·	–	·	·
CCC(CC)c1nnc(NC(=O)CCS(=O)(=O)Cc2ccccc2)s1	–	–	61.1	–	–	–	–
CCc1nnc(NC(=O)CCS(=O)(=O)Cc2ccccc2)s1	–	–	–	–	–	–	·
CC[C@@]12C(=O)N(c3cccc(F)c3)C(=O)N1[C@H](c1cccc(C)c1)[C@@H]1C(=O)N(Cc3ccccc3)C(=O)[C@@H]12	–	–	·	–	–	–	·
CCNC(=O)[C@H]1[C@H](CO)[C@H]2Cn3c(ccc(-c4ccccc4F)c3=O)[C@@H]1N2CCC(F)(F)F	·	·	·	·	–	·	·
O=C(CSc1ccc(Cl)cc1)Nc1cc(-c2nc3ncccc3o2)ccc1Cl	·	·	50.9	·	–	–	–
CN1/C(=C/c2cc[n+](C)c3ccccc23)C=Cc2ccccc21	–	–	·	–	·	·	·
COc1cccc(CN(C)C(=O)c2cc(COc3c(F)cccc3F)on2)c1	–	–	99.1	–	–	–	–
O=C1C=C(c2c(O)ccc3ccccc23)c2ccccc2C1=O	–	–	112.1	–	–	·	–
CC1CCCCC12NC(=O)N(CC(=O)NC(=O)NCc1ccco1)C2=O (stereo unspecified)	–	–	121	–	·	–	–
O=C(NC1=NCCS1)c1csc2ccccc12	–	–	70.3	–	·	–	–
CC(=O)c1ccc(N2CCN(C(=O)[C@H](C)NC(=O)c3ccccc3Cl)CC2)cc1	–	–	64.6	–	–	–	–
CN1C(=O)c2cc(NC(=O)C3CCC3)ccc2OC[C@@H]2O[C@@H](CC(=O)NCCc3ccncc3)CC[C@@H]21	·	·	·	·	–	·	·
C[C@H](CO)N1C[C@H](C)[C@H](CN(C)C(=O)Nc2ccc(C(F)(F)F)cc2)Oc2ccc(NC(=O)Nc3ccc(C(F)(F)F)cc3)cc2C1=O	·	·	·	·	–	·	·
COc1ccc(OC)c(S(=O)(=O)Nc2ccc(-c3ccc4nnc(C)n4n3)cc2)c1	–	·	–	·	–	–	·
C[C@H](CO)N1C[C@H](C)[C@@H](CN(C)Cc2ccc3c(c2)OCO3)Oc2ncc(Br)cc2C1=O	·	·	·	·	–	·	·
COc1ccccc1-c1c(C)c(C)nc(N)c1C#N	–	–	–	–	·	–	·
COc1ccc(C2SCCN2S(=O)(=O)c2ccccc2)cc1 (stereo unspecified)	–	–	98.7	–	–	–	–
CCn1c(SCC(=O)NC2CCCCC2)nnc1-c1cccs1	–	–	–	–	–	–	·
COc1ccc(N2C(=O)C3C(C2=O)C(C(=O)c2ccc(Cl)cc2)N2CCCC32)cc1 (stereo unspecified)	–	–	79	–	–	–	–
O=C1c2cc(O)c(O)cc2OC(c2ccc(O)c(O)c2)C1O (stereo unspecified)	–	–	68.1	–	54.9	·	–
SMILES	N-glyco inh	LANA DNA inh	NSD2 HMT inh	Keap1-Nrf2 PPI	Casp6 inh	HDAC3 inhib	AlphaScreen art
C[C@@H]1CN([C@H](C)CO)C(=O)c2cc(NC(=O)Nc3ccc4c(c3)OCO4)ccc2O[C@@H]1CN(C)Cc1ccc(Cl)c(Cl)c1	·	·	·	·	–	·	·
N#Cc1ccc(OCC(=O)NCCCn2ccnc2)cc1	–	–	63.4	–	–	–	–
CCN(CC)CCNC(=O)/C(=C\c1cccn1C)NC(=O)c1cccs1	–	–	55	–	–	–	–
N#Cc1c(NC(=O)c2ccncc2)sc2c1CCC2	–	–	56.8	–	–	–	–
O=C(NC1CCCCC1)c1ccc(-c2ccccc2[N+](=O)[O-])o1	–	–	–	–	–	–	·
S=C(Nc1ccc(Cl)cc1)Nc1cccc2cnccc12	–	–	–	–	–	–	·
Cc1ccc(C)c(S(=O)(=O)N2CCCOC2CNC(=O)C(=O)NCc2cccnc2)c1 (stereo unspecified)	–	–	58	–	–	–	–
C=CCN(CC=C)Cc1c(O)ccc2c1oc(=O)c1ccccc12	–	–	51.3	–	·	–	–
COc1cc(OC)c(C(=O)/C=C/c2ccc(OCc3ccccc3)c(OC)c2)c(OC)c1	–	–	–	–	–	–	·
CCOc1cccc(=O)c2c(C)n(-c3ccc(C(=O)O)cc3)c(C)c12	–	–	92.8	–	–	–	–
CC(=O)Nc1ccc2c(c1)C(=O)N(C)[C@@H]1CC[C@H](CC(=O)NCc3ccc(F)cc3)O[C@H]1CO2	·	·	·	·	–	·	·
Cc1cc(Cl)cc(Br)c1OCCCN1C(=O)NC(C)(C)C1=O	–	–	73	–	·	–	–
O=C(CSc1nc(-c2ccccc2)c(-c2ccccc2)o1)N1CCCCC1	–	·	69	·	–	·	–
CCCCCCCCn1cnc2c(N)c(C)c(C)cc21	–	–	76.5	–	–	–	–
CCN(CC)CCNc1cc(C)nc2c1C(=O)C(=O)C=C2N1CCCCC1	–	–	118	–	–	–	–
Cc1nn(CC(=O)Nc2ccc3c(c2)nc(CCN2CCCCC2)n3C)c(=O)c2ccccc12	–	–	–	–	–	·	·
Cc1cc(C)c2cccc(N)c2n1	–	–	–	–	–	–	·
COc1ccc(CNC(=O)CCCN2C(=O)NC3(CCCC3)C2=O)cc1	–	–	58	–	–	–	–
C[C@H]1CN([C@@H](C)CO)C(=O)Cc2cc(NC(=O)c3ccncc3)ccc2O[C@H]1CN(C)C(=O)Nc1cccc2ccccc12	·	·	·	·	–	·	·
Cn1c(=O)cc(SCC(=O)N2CCOCC2)c2ccc(Cl)cc21	–	–	55	–	·	–	–
C[n+]1ccc(/C=C/c2ccccc2O)c2ccccc21	–	–	50.4	–	–	–	–
C[C@@H]1CN([C@@H](C)CO)C(=O)c2cc(NS(=O)(=O)c3cn(C)cn3)ccc2O[C@@H](C)CCCCO[C@H]1CN(C)C(=O)c1ccncc1	·	·	·	·	–	·	·
Nc1nc(=S)c2ncn(C3OC(CO)C(O)C3O)c2[nH]1 (stereo unspecified)	65.6	–	51.9	–	·	–	–

Screening data from PubChem BioAssay.
